Results published in PubChem BioAssay (NCATS).
Records with an inconclusive call do not appear. Active and inactive are the calls of the source. Unless noted, the call rests on the fitted dose curve; in most records, active means well fitted inhibition curve with a large enough effect; inconclusive means small, poorly fitted or top-dose-only effect; inactive means flat fitted curve, though single readings scatter.

Tests used:
[1] = qHTS for identification of novel therapeutic agents for treatment of microphthalmiaassociated transcription factor (MiT) renal cell carcinoma (RCC) (AID 1963991); conditions: CellTiter-Glo, 48 h, stronger effect = lower value
Summary of the method: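 Three TFE3-fusion RCC cell lines (UOK109, UOK124, UOK145), 500 cells/well, were exposed to the 1912-compound MIPE 4.0 library for 48 hours at 37 C. Viability was read by CellTiter-Glo luminescence, normalised to DMSO (100%) and empty wells (0%), with 11-concentration curve fits.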

[2] = qHTS drug screen for cell cycle checkpoint inhibitors in PARPi-resistant BRCA-mutant ovarian cancer cell lines. (AID 1963452; calls by dose curve); conditions: PEO1/OlaR viability, CellTiter-Glo luminescence, 96 h, stronger effect = lower value
Summary of the method: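 PEO1, PEO4 and PEO1/OlaR ovarian cancer cells, 600 per well, exposed 96 h at 37C to a dilution series. Viability read by CellTiter-Glo luminescence, normalized to DMSO and empty wells; activity summarized as Z-AUC.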

[3] = qHTS profiling for inhibitors of Plasmodium falciparum proliferation (AID 504749); further: nearly all actives have a fitted effect of over 60% in size; further: potency means the concentration at half of the fitted maximal effect;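 on activity, negative = inhibition: 0% = DMSO vehicle and full inhibition = artemisinin control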; conditions: P. falciparum in erythrocytes, SYBR Green DNA, 72 h
Summary of the method: (§1)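 Fluorescence of SYBR Green-bound parasite DNA, read at 485/535 nm, served as the growth measure. Infected erythrocytes were cultured with compound 72 h; artemisinin (0.29 uM) and DMSO wells defined the normalization range.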

3D7 = test: as above; conditions: P. falciparum in erythrocytes, SYBR Green DNA, 72 h; series mostly up to 28.7 µM
Summary of the method: as §1

7G8 = test: as above; conditions: P. falciparum in erythrocytes, SYBR Green DNA, 72 h; series mostly up to 28.7 µM
Summary of the method: as §1

AA1029 = test: as above; conditions: P. falciparum in erythrocytes, SYBR Green DNA, 72 h; series mostly up to 28.7 µM
Summary of the method: as §1

AS120 = test: as above; conditions: P. falciparum in erythrocytes, SYBR Green DNA, 72 h; series mostly up to 28.7 µM
Summary of the method: as §1

[4] = measured here: PEO1 parental Z-AUC
[5] = at 28.7 µM (top of the series), parasite line A
[6] = at 28.7 µM (top of the series), parasite line B

| SMILES | z-score ([1]; TFE3-RCC UOK109 viability, measured here: UOK109 Z-AUC) | z-score ([1]; TFE3-RCC viability, measured here: UOK124 Z-AUC) | z-score ([1]; TFE3-RCC viability, measured here: UOK145 Z-AUC) | Z-AUC [2] | Z-AUC [2, 4] | Z-AUC ([2]; measured here: PEO4 Z-AUC) | activity, negative = inhibition [3, 5] | activity, negative = inhibition [3, 6] | Potency (3D7) | Potency (7G8) | Potency (AA1029) | Potency (AS120) | activity, negative = inhibition ([3]; at 12.8 µM (top of the series), parasite line A) | activity, negative = inhibition ([3]; at 12.8 µM (top of the series), parasite line B) | Potency ([3]; parasite line B) |
| --- | --- | --- | --- | --- | --- | --- | --- | --- | --- | --- | --- | --- | --- | --- | --- |
| CCOc1cc(C=C2C(=O)N(c3ccccc3)N=C2C)cc(Cl)c1OCC(=O)OC | 0.66 | 0.208 | 0.267 |  |  |  |  |  |  |  |  |  |  |  |  |
| NCCCC(N)(C(=O)O)C(F)F (configuration not stated) |  |  |  | 0.209 (inactive) | 0.253 | 1.05 | 2.98% (inactive) | 4.55% (inactive) | inactive | inactive | inactive | inactive |  |  |  |
| CC(=O)Oc1ccccc1C(=O)O |  |  |  | 0.925 (inactive) | 0.885 | 1.16 | 3.3% (inactive) | 6.15% (inactive) | inactive | inactive | inactive | inactive |  |  |  |
| Cc1[nH]c(=O)c(C#N)cc1-c1ccc2nccn2c1 |  |  |  | -0.546 (inactive) | -0.575 | -0.131 | 5.44% (inactive) | 15.3% (inactive) | inactive | inactive | inactive | inactive |  |  |  |
| Oc1ccc(C2CNCCc3c2cc(O)c(O)c3Cl)cc1 (configuration not stated) |  |  |  | 1.23 (inactive) | 1.1 | 1 |  |  | inactive |  | inactive | inactive |  |  |  |
| N#Cc1ccc(C(c2ccc(C#N)cc2)n2cncn2)cc1 |  |  |  | 1.61 (inactive) | 1.56 | 1.79 |  |  | inactive | inactive | inactive | inactive | 0.0131% (inactive) | 3.12% (inactive) |  |
| O=c1[nH]cnc2[nH]ncc12 |  |  |  | -0.687 (inactive) | -0.667 | -0.722 | -0.162% (inactive) | 2.37% (inactive) | inactive | inactive | inactive | inactive |  |  |  |
| Cc1cc2c(C(C)C)c(O)c(O)c(C=O)c2c(O)c1-c1c(C)cc2c(C(C)C)c(O)c(O)c(C=O)c2c1O |  |  |  | 1.05 (inactive) | 0.604 | 0.413 |  |  |  | 8.91 µM (active) |  | 8.91 µM (active) |  |  |  |
| Cc1ccc(N(CC2=NCCN2)c2cccc(O)c2)cc1 |  |  |  | 1.67 (inactive) | 1.44 | 1.79 | -3.3% (inactive) | -5.03% (inactive) | inactive | inactive | inactive | inactive |  |  |  |
| Cc1[nH]c(=O)c(C#N)cc1-c1ccncc1 |  |  |  | -0.809 (inactive) | -0.611 | -0.635 | -21.8% (inactive) | -1.27% (inactive) | inactive | inactive | inactive | inactive |  |  |  |
| Nc1nc2ccc(OC(F)(F)F)cc2s1 |  |  |  | -0.346 (inactive) | -0.387 | 0.245 |  |  | inactive | inactive | inactive | inactive |  |  |  |
| CCCc1nc2c(C)cc(-c3nc4ccccc4n3C)cc2n1Cc1ccc(-c2ccccc2C(=O)O)cc1 |  |  |  | 0.748 (inactive) | 1.08 | 0.729 | -11.3% (inactive) |  | 8.91 µM (active) | 0.316 µM (active) |  | 1.41 µM (active) |  |  | 1.78 µM (active) |
